PubChem BioAssay (NCATS)
Results filed as inconclusive are left out. The source made the active and inactive calls. Calls follow the shape of the dose curve; as a rule, active = well fitted cell-killing curve with a large enough effect; inconclusive = small, poorly fitted or top-dose-only effect, or effect the other way; inactive = no such curve, though single readings can be large or run the other way.

Key:
[1] = Quantitative High-Throughput drug screen in 47 multiple myeloma cell lines against the NCATS MIPE library collection: MM1R_ATCC cell viability assay (AID 1918981); also: nearly all actives have a fitted effect of over 35% in size; also: potency is read from the fitted curve at half-maximal effect
How it was run: (§1)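 Readout: median RLU from CellTiter-Glo after 5 min at room temperature. Preceding step was 48 h drug treatment of 500 cells/well at 37 °C, 5% CO2, with DMSO-only and media-only control wells.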

[2] = Quantitative High-Throughput drug screen in 47 multiple myeloma cell lines against the NCATS MIPE library collection: KMS34_JCRB cell viability assay (AID 1918985); also: nearly all actives have a fitted effect of over 40% in size; also: potency is read from the fitted curve at half-maximal effect
How it was run: as §1

[3] = Quantitative High-Throughput drug screen in 47 multiple myeloma cell lines against the NCATS MIPE library collection: OPM1_PLB cell viability assay (AID 1918989); also: nearly all actives have a fitted effect of over 40% in size; also: potency is read from the fitted curve at half-maximal effect;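 as to viability (% of control): 100% = DMSO-only wells and 0% = media-only wells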
How it was run: as §1

[4] = Quantitative High-Throughput drug screen in 47 multiple myeloma cell lines against the NCATS MIPE library collection: XG6_PLB cell viability assay (AID 1919865); also: nearly all actives have a fitted effect of over 40% in size; also: potency is read from the fitted curve at half-maximal effect;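 as to viability (% of control): 100% = DMSO-only wells and 0% = media-only wells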
How it was run: as §1

[5] = Quantitative High-Throughput drug screen in 47 multiple myeloma cell lines against the NCATS MIPE library collection: XG1_PLB cell viability assay (AID 1919866); also: nearly all actives have a fitted effect of over 35% in size; also: potency is read from the fitted curve at half-maximal effect
How it was run: as §1

[6] = Quantitative High-Throughput drug screen in 47 multiple myeloma cell lines against the NCATS MIPE library collection: UTMC2_PLB cell viability assay (AID 1919868); conditions: CellTiter-Glo ATP luminescence, 48 h; viability (% of DMSO control): at 45.8 µM (top of the series); also: nearly all actives have a fitted effect of over 55% in size; also: potency is read from the fitted curve at half-maximal effect;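 as to viability (% of DMSO control): 100% = DMSO-only wells and 0% = media-only wells without cells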
How it was run: as §1

[7] = Quantitative High-Throughput drug screen in 47 multiple myeloma cell lines against the NCATS MIPE library collection: PE2_PLB cell viability assay (AID 1919869); also: nearly all actives have a fitted effect of over 35% in size; also: potency is read from the fitted curve at half-maximal effect;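 as to viability (% of control): 100% = DMSO-only wells and 0% = cell-free media-only wells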
How it was run: as §1

[8] = Quantitative High-Throughput drug screen in 47 multiple myeloma cell lines against the NCATS MIPE library collection: PCM6_Riken cell viability assay (AID 1919870); also: nearly all actives have a fitted effect of over 30% in size; also: potency is read from the fitted curve at half-maximal effect;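 as to viability (% of control): 100% = DMSO-only wells and 0% = media-only wells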
How it was run: as §1

[9] = Quantitative High-Throughput drug screen in 47 multiple myeloma cell lines against the NCATS MIPE library collection: RPMI8226_ATCC cell viability assay (AID 1919871); also: nearly all actives have a fitted effect of over 30% in size; also: potency is read from the fitted curve at half-maximal effect
How it was run: as §1

[10] = Quantitative High-Throughput drug screen in 47 multiple myeloma cell lines against the NCATS MIPE library collection: OPM2_DSMZ cell viability assay (AID 1919872); also: nearly all actives have a fitted effect of over 30% in size
How it was run: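 Inhibition of cell viability is measured here. Each line was plated at 500 cells per well, treated with MIPE 4.0 drugs, kept 48 hours at 37C, then assayed for ATP content by CellTiter-Glo luminescence.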

[11] = Quantitative High-Throughput drug screen in 47 multiple myeloma cell lines against the NCATS MIPE library collection: VP6_DJ cell viability assay (AID 1919867); also: nearly all actives have a fitted effect of over 40% in size; also: potency is read from the fitted curve at half-maximal effect;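 as to viability (% of DMSO): 100% = DMSO-only wells and 0% = wells with media alone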
How it was run: as §1

[12] = Quantitative High-Throughput drug screen in 47 multiple myeloma cell lines against the NCATS MIPE library collection: KMS11_JCRBsus cell viability assay (AID 1919873); also: nearly all actives have a fitted effect of over 50% in size; also: potency is read from the fitted curve at half-maximal effect;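 as to viability (% of control): 100% = DMSO-only wells and 0% = media-only wells without cells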
How it was run: as §1

[13] = Quantitative High-Throughput drug screen in 47 multiple myeloma cell lines against the NCATS MIPE library collection: LP1_DSMZ cell viability assay (AID 1918982); also: nearly all actives have a fitted effect of over 35% in size; also: potency is read from the fitted curve at half-maximal effect
How it was run: as §1

[14] = Quantitative High-Throughput drug screen in 47 multiple myeloma cell lines against the NCATS MIPE library collection: KMS28PE_JCRB cell viability assay (AID 1918983); also: nearly all actives have a fitted effect of over 35% in size; also: potency is read from the fitted curve at half-maximal effect
How it was run: as §1

[15] = Quantitative High-Throughput drug screen in 47 multiple myeloma cell lines against the NCATS MIPE library collection: SKMM1_PLB cell viability assay (AID 1919863); conditions: SKMM1 myeloma viability, CellTiter-Glo ATP, 48 h; viability: active compounds read low; also: nearly all actives have a fitted effect of over 35% in size; also: potency is read from the fitted curve at half-maximal effect
How it was run: as §1

[16] = Quantitative High-Throughput drug screen in 47 multiple myeloma cell lines against the NCATS MIPE library collection: KMS28BM_JCRB cell viability assay (AID 1919874); also: nearly all actives have a fitted effect of over 35% in size; also: potency is read from the fitted curve at half-maximal effect
How it was run: as §1

[17] = Quantitative High-Throughput drug screen in 47 multiple myeloma cell lines against the NCATS MIPE library collection: OCIMY5_PLB cell viability assay (AID 1918988); also: nearly all actives have a fitted effect of over 65% in size; also: potency is read from the fitted curve at half-maximal effect
How it was run: as §1

[18] = Quantitative High-Throughput drug screen in 47 multiple myeloma cell lines against the NCATS MIPE library collection: L363_DSMZ cell viability assay (AID 1918984); conditions: L363 myeloma viability, CellTiter-Glo ATP luminescence, 48 h; viability (% of control): at 45.8 µM (top of the series); also: nearly all actives have a fitted effect of over 40% in size; also: potency is read from the fitted curve at half-maximal effect
How it was run: as §1

[19] = Quantitative High-Throughput drug screen in 47 multiple myeloma cell lines against the NCATS MIPE library collection: U266_ATCC cell viability assay (AID 1919864)
How it was run: as §1

[20] = Quantitative High-Throughput drug screen in 47 multiple myeloma cell lines against the NCATS MIPE library collection: OCIMY7_PLB cell viability assay (AID 1918987); conditions: OCI-MY7 myeloma viability, CellTiter-Glo ATP, 48 h; viability (% of DMSO): at 45.8 µM (top of the series); also: nearly all actives have a fitted effect of over 65% in size; also: potency is read from the fitted curve at half-maximal effect
How it was run: as §1

CC[C@H]1OC(=O)[C@H](C)[C@@H](O[C@H]2C[C@@](C)(OC)[C@@H](O)[C@H](C)O2)[C@H](C)[C@@H](O[C@@H]2O[C@H](C)C[C@H](N(C)C)[C@H]2O)[C@](C)(O)C[C@H](C)C(=NOCOCCOC)[C@H](C)[C@@H](O)[C@]1(C)O
inactive: Potency [1] | Potency [2] | Potency [3] | Potency [4] | Potency [5] | Potency [6] | Potency [7] | Potency [8] | Potency [10]
active: Potency [9] 4.69 µM

C=C1[C@H](n2cnc3c(=O)[nH]c(N)nc32)C[C@H](O)[C@H]1CO
active: Potency [1] 5.9 µM | Potency [3] 2.35 µM | Potency [5] 1.18 µM | Potency [11] 4.69 µM
inactive: Potency [4] | Potency [7] | Potency [10]

O=C(Nc1cccc2c(=O)cc(-c3nn[nH]n3)oc12)c1ccc(OCCCCc2ccccc2)cc1
inactive: Potency [10]
active: Potency [1] 26.4 µM | Potency [3] 18.7 µM | Potency [4] 26.4 µM | Potency [5] 26.4 µM | Potency [6] 14.8 µM | Potency [7] 26.4 µM | Potency [12] 23.5 µM

C[C@]12CCC3=C4CCC(=O)C=C4CC[C@@H]3[C@H]1CC[C@@]2(O)CC#N
inactive: Potency [13] | Potency [14] | viability [15] 162% | Potency [5] | Potency [7] | Potency [9] | Potency [10] | Potency [16]

CN1CCC[C@H]1CCO[C@](C)(c1ccccc1)c1ccc(Cl)cc1
active: Potency [14] 23.5 µM | Potency [17] 26.4 µM | Potency [3] 26.4 µM | Potency [5] 18.7 µM | Potency [11] 18.7 µM | Potency [6] 14.8 µM | Potency [16] 5.26 µM
inactive: Potency [13] | Potency [2] | viability [15] 84.5% | Potency [9] | Potency [10]

COc1ccc2nc3cc(Cl)ccc3c(Nc3cc(CN4CCCC4)c(O)c(CN4CCCC4)c3)c2n1
active: Potency [13] 20.9 µM | Potency [18] 16.6 µM | Potency [17] 18.7 µM | Potency [15] 14.8 µM | Potency [19] 23.5 µM | Potency [4] 14.8 µM | Potency [5] 18.7 µM | Potency [11] 9.35 µM | Potency [7] 18.7 µM | Potency [8] 16.6 µM | Potency [9] 18.7 µM | Potency [12] 16.6 µM | Potency [16] 23.5 µM

CCCCc1ccc(NS(=O)(=O)c2ccc(C)c(C(=O)N3CCN(c4cccc(C)c4C)CC3)c2)cc1
active: Potency [13] 23.5 µM | Potency [14] 23.5 µM | Potency [2] 18.7 µM | Potency [15] 20.9 µM | Potency [19] 13.2 µM | Potency [8] 26.4 µM | Potency [9] 20.9 µM | Potency [16] 16.6 µM
inactive: Potency [18]

CC(C)C[C@@H](N)[C@H](O)C(=O)N[C@H](C(=O)N[C@H](C(=O)N[C@@H](CC(=O)O)C(=O)O)C(C)C)C(C)C
active: Potency [3] 4.69 µM | Potency [4] 7.43 µM | Potency [5] 2.64 µM | Potency [11] 5.26 µM | Potency [7] 18.7 µM
inactive: Potency [13] | Potency [14] | Potency [18] | Potency [17] | viability [15] 122% | Potency [9] | Potency [10] | Potency [12]

CCOC(=O)[C@H](CCc1ccccc1)N[C@@H](C)C(=O)N1CCCC1C(=O)O (some centres undefined)
inactive: Potency [13] | Potency [14] | Potency [20] | Potency [3] | Potency [7] | Potency [9] | Potency [12] | Potency [16]
active: Potency [19] 20.9 µM | Potency [4] 23.5 µM | Potency [5] 23.5 µM | Potency [11] 20.9 µM | Potency [8] 26.4 µM

CCCCC(C)(C)[C@H](O)C=C[C@H]1[C@H](O)CC(=O)[C@H]1CC=CCCCC(=O)O
active: Potency [1] 18.7 µM | Potency [2] 5.9 µM | Potency [19] 13.2 µM | Potency [4] 23.5 µM | Potency [8] 26.4 µM | Potency [9] 8.33 µM

Cc1ccccc1C(C(=O)NC1CCCCC1)N(C(=O)CNc1ccc(C#N)cc1)c1cccc(F)c1 (centres undefined)
inactive: Potency [13] | Potency [14] | Potency [2] | Potency [3] | Potency [4] | Potency [5] | Potency [11] | Potency [7] | Potency [10]
active: Potency [9] 23.5 µM

CC(=O)Nc1cccc(-n2c(=O)n(C3CC3)c(=O)c3c(Nc4ccc(I)cc4F)n(C)c(=O)c(C)c32)c1
inactive: Potency [13] | Potency [2] | Potency [17] | Potency [11] | Potency [16]
active: Potency [14] 8.33 µM | Potency [18] 5.9 µM | Potency [20] 0.0132 µM | Potency [3] 0.296 µM | Potency [15] 3.72 µM | Potency [19] 1.48 µM | Potency [4] 0.332 µM | Potency [5] 0.0418 µM | Potency [7] 0.296 µM | Potency [9] 1.66 µM
